Experimental findings from PubChem BioAssay AID504332 (National Center for Advancing Translational Sciences (NCATS), 2011) are described below.

Screen size: about 350,000 compounds; about 31,000 (8.9%) were called active. About 15% were inconclusive and are not listed. Many of the other results were omitted from the sample, so actives are more common in it than they were. A number with no mark means an inactive call. Calls come from the whole dose curve; as a rule, active = well fitted inhibition curve with a large enough effect; inconclusive = small, poorly fitted or top-dose-only effect; inactive = no such curve, though single readings can be large or run the other way.
% is set by controls: 0 for no effect and ±100 for the full control effect; potency is the fitted concentration of half-maximal effect.

This test deals with Histone-lysine N-methyltransferase EHMT2 (Homo sapiens) (UniProt Q96KQ7). The test can be described thus: qHTS Assay for Inhibitors of Histone Lysine Methyltransferase G9a. Note: nearly all actives have a fitted effect of over 75% in size. The settings on record: G9a H3K9 monomethylation, AlphaScreen, 2 h; series mostly up to 59 µM; activity, negative = inhibition: at the top concentration. The gist of the method: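 G9a (20 nM) preincubated 15 min RT with compounds, then 500 nM biotinylated H3K9 peptide and 20 uM SAM added; 2 h RT reaction. Monomethyl-H3K9 product detected by AlphaScreen with anti-H3K9me1 antibody, streptavidin donor and anti-rabbit IgG acceptor beads.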
Histone-lysine N-methyltransferase EHMT2 (Homo sapiens), sequence (Q96KQ7 913-1193 limits assumed): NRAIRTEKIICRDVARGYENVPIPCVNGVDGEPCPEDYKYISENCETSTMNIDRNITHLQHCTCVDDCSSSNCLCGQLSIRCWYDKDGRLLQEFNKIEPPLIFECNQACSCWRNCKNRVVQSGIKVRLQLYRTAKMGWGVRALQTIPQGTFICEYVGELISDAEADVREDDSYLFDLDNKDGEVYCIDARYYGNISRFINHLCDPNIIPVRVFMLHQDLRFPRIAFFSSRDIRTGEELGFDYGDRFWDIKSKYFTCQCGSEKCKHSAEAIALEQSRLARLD
For orientation: Quantitative high-throughput screening tests each substance at several concentrations.
For `CCCCN(C)S(=O)(=O)c1ccc(C(=O)Nc2sc3c(c2C(N)=O)CC(C)(C)NC3(C)C)cc1`, the “activity, negative = inhibition” value is 8.97%. As for `O=C(Nc1ccc(F)cc1)c1ccc(S(=O)(=O)NCc2cccnc2)cc1`, the activity, negative = inhibition is 31.2% [at 102 µM]. Still for that read-out and setting: then `N#Cc1cccc(CN2CCC(=O)N(CCO)CC2)c1`, with -5.64% [at 102 µM].

Regarding `Cc1ccc(-n2nc(-c3ccco3)cc2C(=O)NCc2cccnc2)cc1`, the Potency is 2.51 µM (active).

On to `Cc1csc(=Nc2ccccc2)n1CCO`, for which the Potency was 28.2 µM (active). For the compound `Cc1cc2c(cc1C)[n+](C)cn2CC(O)COCC1CC=CCC1` (centres undefined), the Potency is 39.8 µM (active). Take `Cn1c(=NC(=O)CSCC(=O)N2CCCCC2)sc2ccccc21`: the “activity, negative = inhibition” value was 8%. Same read-out and setting: then `CCN(CC)S(=O)(=O)c1ccc2c(c1)nc(CN(C)C(=O)Nc1ccc(Cl)cc1)n2C`, with 1.45% [at 12.7 µM]; and `CC(C)(C)c1ccc(CN2C(=O)c3ccccc3S2(=O)=O)cc1`, with 87% [at 102 µM]. On the same count and under the same terms, then `O=C(CSc1oc(-c2ccco2)nc1S(=O)(=O)c1ccc(Cl)cc1)c1ccccc1`, with -1.32%. Regarding `O=C(c1cccc(F)c1)N1CCC2(CC1)CCN(c1ccccc1)CC2`, the activity, negative = inhibition was -4.3% [at 12.7 µM]. With `Cc1ccc2nc(SC(C)C(=O)NCc3ccco3)[nH]c2c1` (centres undefined), the Potency is 39.8 µM (active). `COc1cccc(-c2cc(C(=O)N/N=C/c3ccc(OC)c(COC(C)=O)c3)c3ccccc3n2)c1`: the “activity, negative = inhibition” value was -1.31% [at 102 µM].

Take `Cc1c(C=O)c2ccccc2n1CCOc1ccccc1`: the “activity, negative = inhibition” value was 45.3% [at 102 µM]. On the same count and under the same terms, next, `CCOc1ccccc1NC(=O)Cn1c(=O)n(Cc2ccco2)c(=O)c2sc3ccccc3c21`: -6.87%. Still for that read-out and setting: next, `O=C(Oc1ccc(F)cc1)N1CCOCC1`: 21.7%. Take `O=C(NCc1cn2ccsc2n1)Nc1ccc(Cl)cc1`: the “activity, negative = inhibition” value was 6.52%. `CCOc1ccccc1NC(=O)Cn1c(=O)n(Cc2ccccc2)c(=O)c2c(C)c(C(=O)N(C)C)sc21`: the “activity, negative = inhibition” value is -3.22%. On the same count and under the same terms, then `COc1ccc(-n2ncc3c2CC(C)(C)CC3NC(=O)CCc2c(C)nn(C)c2C)cc1` (centres undefined), with 22.3% [at 102 µM]; and `Cc1ccc(NNC(=O)c2c(F)cccc2Cl)cc1Cl`, with -32% [at 102 µM]. In the case of `COc1ccc(C(=O)OCC(=O)N2CC(=O)Nc3ccccc32)cc1Br`, the activity, negative = inhibition was -27.7% [at 102 µM]. Still for that read-out and setting: then `CCCC(NCC(=O)Nc1ccccc1C(=O)NC1CC1)c1ccccc1` (centres undefined), with -2.12% [at 102 µM]. Still for that read-out and setting: next, `COc1ccccc1N1CCN(S(=O)(=O)CCNC(=O)COc2ccc(F)cc2)CC1`: 5.42%; `COc1ccc(N(CC(=O)NCCc2ccc(Cl)cc2)S(=O)(=O)c2c(C)nn(C)c2C)cc1`: 1.32%. Turning to `Cc1cc(C)n2nc(C(=O)OCC(=O)N(CCC#N)c3ccc(F)cc3)nc2n1`, the “activity, negative = inhibition” value was 12.1% [at 0.501 µM]. Regarding `COc1ccccc1-c1nc(C#N)c(N2CCC(C(N)=O)CC2)o1`, the “activity, negative = inhibition” value was -5.97% [at 102 µM]. Same read-out and setting: then `COc1ccc(Cn2cc(C(=O)c3ccc(C)cc3)c(=O)c3cc(OC)c(OC)cc32)cc1`, with -4.14%.

As to `COc1cccc(CNCCc2c[nH]c3ccccc23)c1OCc1ccccc1F`, the Potency was 44.7 µM (active). Regarding `O=C(OCC(=O)N1CCCC1=O)c1cc(S(=O)(=O)N2CCOCC2)ccc1Cl`, the activity, negative = inhibition was -46.3% [at 102 µM]. Still for that read-out and setting: next, `CCc1ccccc1NC(=O)Cn1c(=O)n(-c2cccc(C)c2)c(=O)c2c1c1cc(OC)ccc1n2C`: 0.155%; `CCOc1ccccc1CNC(=O)C1CCCN(S(=O)(=O)c2ccc3c(ccn3C)c2)C1` (centres undefined): 4.5%. On the same count and under the same terms, then `COc1ccc(/C=N/NC(=O)c2ccc(Cl)cc2)cc1COC(C)=O`, with -4.32%. On the same count and under the same terms, next, `COc1ccc(OCC(=O)NCCc2ccc(S(N)(=O)=O)cc2)cc1`: -7.3%.

Consider `CCOC(=O)N1CCN(CCC(=O)Nc2ccccc2)CC1`, for which the activity, negative = inhibition was -0.171% [at 0.501 µM]. The same measure, in the same setting: next, `COc1ccc(-c2c(C)nn3c(N4CCC(C(=O)NCCC(C)C)CC4)cc(C)nc23)cc1OC`: 5.73%; `COc1cc(Cl)c(NC(=O)CC(C)S(=O)(=O)c2cc3c(cc2C)NC(=O)CO3)c(OC)c1` (centres undefined): -34%. For the compound `COCCn1nnnc1C(c1cc2ccc(OC)cc2[nH]c1=O)N1CCc2ccccc2C1` (centres undefined), the Potency is 5.62 µM (active). Take `Cc1ccc2c(c1)C1CN(C)CCC1N2S(=O)(=O)c1cccc(F)c1` (centres undefined): the “activity, negative = inhibition” value is 10.1%.

Turning to `Cc1cccc(NC(=O)CSc2nc(-c3ccco3)cc(C(F)(F)F)n2)c1C`, the “activity, negative = inhibition” value is 8.51%. Same read-out and setting: next, `O=C(Cc1ccccc1)NNC(=O)C1CCN(c2ncccn2)CC1`: 2.95% [at 102 µM]; `CCOC(=O)c1c(C)[nH]c2c1-c1ccccc1C(=O)C2=O`: -9.77%. The same measure, in the same setting: next, `O=C(OCN1C(=O)c2ccccc2C1=O)/C(=C\c1ccco1)NC(=O)c1ccccc1`: -8.62%; `COc1ccccc1NC(=O)C1=C(C)Nc2ncnn2C1c1sccc1C` (centres undefined): -1.85%; `O=C(CC(=O)N/N=C\c1ccc(F)cc1)NCCc1ccccc1`: 2.67% [at 0.501 µM]. As for `COc1cc(OC)cc(-c2nnc(N(C)C(=O)c3ccncc3)s2)c1`, the activity, negative = inhibition was -3.36% [at 102 µM]. `O=C1[C@H]2[C@@H](c3ccc(Cl)cc3)N3C(=O)N(c4cccc(F)c4)C(=O)[C@@]3(Cc3ccccc3)[C@H]2C(=O)N1C1CCCCC1`: the “activity, negative = inhibition” value is -8.78% [at 2.33 µM].

Turning to `Cc1cc(/C=C(/C#N)C(=O)Nc2ccc(Cl)cc2)c(C)n1-c1cccnc1`, the “activity, negative = inhibition” value was 23.3%.

Turning to `COc1ccc(OC)c(NC(=O)CSc2nc3cccnc3n2C)c1`, the “activity, negative = inhibition” value is -2.8% [at 12.7 µM]. Take `CN1C=CC=C/C1=C1\SC(=S)N(Cc2ccccc2)C1=O`: the Potency was 20 µM (active). `CCOc1ccccc1Nc1ccc2nonc2c1[N+](=O)[O-]`: the “activity, negative = inhibition” value is -2.07% [at 102 µM]. Take `COC(=O)c1oc2ccc(Br)cc2c1NC(C)=O`: the “activity, negative = inhibition” value was 3.67%. Consider `CCN(CC)C(=O)c1sc2nc(-c3ccccc3)ccc2c1N`, for which the Potency was 17.8 µM (active). Take `NC(=O)CCN1CCN(S(=O)(=O)/C=C/c2ccccc2)CC1`: the activity, negative = inhibition was 29% [at 102 µM]. Still for that read-out and setting: then `COc1cccc(N2C(=O)CN(Cc3ccccc3)C2=S)c1`, with 23.1% [at 102 µM].

`CCn1c2ccccc2c2nnc(SCC(=O)O)nc21`: the Potency is 10 µM (active). Consider `Cc1ccc(Cn2cc(CCC(=O)NCc3ccc(OC(C)C)cc3)c3ccccc32)cc1`, for which the “activity, negative = inhibition” value is -0.207%. For the compound `COc1cc2c(cc1OC)C(c1ccncc1)CC(=O)N2` (centres undefined), the activity, negative = inhibition was -34% [at 2.33 µM]. On the same count and under the same terms, next, `O=S(=O)(c1ccc(Br)cc1)c1nnn2c1nc(N1CCOCC1)c1sccc12`: -3.15%; `Cc1c(-c2nsc(NC(=O)c3cccc(Cl)c3)n2)nnn1-c1ccccc1C(F)(F)F`: 13.6%.
